The results in this text go back to PubChem BioAssay AID463173 (ICCB-Longwood Screening Facility, Harvard Medical School, 2010).

About 4,300 (8.3%) of roughly 52,000 compounds were called active. This excerpt belongs to a sample that is enriched for actives. Values without a mark were called inactive. Rule as the data show it: active = survival mostly below about 52% (no sharp cut-off); inactive = mostly above about 56%.

The test deals with DeltatarO mutant. As to the kind of experiment: growth inhibition of S. aureus wild type versus tarO mutant, primary screen, teichoic acid synthesis inhibitors, RN4220, OD600 (AID 463173). As to conditions: OD600, 18 h, stronger effect = lower value, screened at 18.75 µg/mL (by protocol).
`COc1cccc(COC(=O)c2ccc(-c3nnn(Cc4cccc(OC)c4)n3)cc2)c1`: the survival was 67%.

`CCOc1ccc(NC(=O)CSc2cn(CC(=O)N3CCOCC3)c3ccccc23)cc1`: the survival is 95%.

Regarding `Cc1ccccc1CNC(=O)c1ccc2nc(C(C)C)oc2c1`, the survival was 83%.

Take `CC(C)c1n[nH]c(=S)n1C`: the survival was 84%.

With `O=C(CSc1nc2ccccc2nc1Cc1ccc(F)cc1)Nc1ccc2c(c1)OCO2`, the survival was 52% (active).

Consider `Cc1cccc(CN2C(=O)c3ccccc3S(=O)(=O)c3ccc(C(=O)N4CCN(c5cc(C)ccc5C)CC4)cc32)c1`, for which the survival is 74%.

For `COc1ccc(NC(=O)c2ccc3c(c2)nnn3C2CCCC2)cc1Cl`, the survival is 88%.

As to `CCc1ccc(Sc2cc(C(=O)O)c3ccccc3n2)cc1`, the survival was 78%.

Turning to `O=C(CN1C(=O)CCc2cc(S(=O)(=O)N3CCOCC3)ccc21)NCc1ccc(F)cc1`, the survival is 93%.

On to `Cc1ccc(S(=O)(=O)N(CC(O)Cn2c3ccccc3c3ccccc32)c2cccc(C(=O)NCCO)c2)cc1` (centres undefined), for which the survival was 56%.

For `Cc1cccc(C(=O)N2CCc3cc(CNC(=O)CCc4ccccc4)ccc32)c1`, the survival is 60%.

Take `CCOC(=O)c1ccc(NC2=CC(c3ccc(O)c(OCC)c3)N(c3ccc(C(=O)OCC)cc3)C2=O)cc1` (centres undefined): the survival is 59%.

As to `Cc1ccc(CC(=O)NCc2nc(-c3ccccc3)no2)cc1`, the survival is 77%.

Turning to `COc1ccc(N2CCN(C(=O)Cc3noc4ccc(C)cc34)CC2)cc1`, the survival is 42% (active).

For `CC(C)N(C(C)C)S(=O)(=O)c1ccccc1`, the survival is 100%.

In the case of `COc1ccc(NC(=O)c2nc(SCc3ccc(F)cc3)ncc2Cl)cc1`, the survival is 69%.

Regarding `COc1cccc(NC(=O)c2c(C)nn(-c3cccc(C)c3)c2-n2cccc2)c1`, the survival is 8% (active).

As for `Cc1cc(C)cc(OCC(=O)Nc2ccc(-c3nc4ccccc4o3)cc2)c1`, the survival is 51%.

For `CS(=O)(=O)N1CCN(S(=O)(=O)c2ccccc2)CC1`, the survival was 104%.

Take `CCN(CC)C(=O)CSc1nc2ccccc2c(=O)n1Cc1ccco1`: the survival is 77%.

Take `Cc1nc(N2CCOCC2)c2c(C(=O)NCCc3ccccc3)c(C)oc2n1`: the survival was 0% (active).

Take `Cc1ccc(Cn2cc3c(n2)-c2c(oc(C(=O)Nc4ccc(F)cc4F)c2C)CC3)cc1`: the survival was 85%.

As for `O=S(=O)(NCc1ccccc1)c1ccc(-c2cnc(C3CC3)o2)cc1`, the survival was 71%.

Consider `CCC(C)NC(=O)c1sc2nc(C)c(C(=O)Nc3ccc(C)cc3C)c(-c3ccc(NC(C)=O)cc3)c2c1N` (centres undefined), for which the survival is 88%.

As to `CCCCOc1ccc(C(=O)NCCc2sc(-c3ccc(OC)c(OC)c3)nc2C)cc1`, the survival was 72%.

As for `O=C(NCc1ccncc1)C1CCN(C(=O)c2cccc(Cl)c2)CC1`, the survival was 74%.

Turning to `CCC(=O)N1CCc2cc(Br)cc(S(=O)(=O)CCC(=O)NCCc3ccccc3)c21`, the survival is 91%.

For `Cc1cc2c(cc1NS(=O)(=O)c1ccc(NC(=O)CC(C)C)cc1)n(C)c(=O)c(=O)n2C`, the survival was 86%.

On to `COc1ccc(/C=C/C(=O)Nc2ccc(C)cc2)cc1`, for which the survival is 77%.

For the compound `CC1CCC(NC(=O)c2cc3c(Cl)nc4ccccc4c3s2)CC1` (centres undefined), the survival was 87%.

As for `Cc1ccc(C(=O)O)cc1-n1c(C)ccc1-c1ccccc1`, the survival was 59%.

Regarding `CCCCCOC(=O)CSc1ncnc2c1sc1nc(N3CCOCC3)c3c(c12)CCCC3`, the survival is 71%.

For `CCn1c(NC(C)=O)nc2ccccc21`, the survival was 85%.

With `COc1ccc(Nc2cc(C)nc(-n3nc(C)cc3C)n2)cc1Cl`, the survival was 81%.

With `COc1ccc(C)cc1-n1c(-c2ccc(Cl)cc2)cc2c1CC(C)(C)CC2=O`, the survival is 86%.

As for `CCOC(=O)c1cnc2c(ccc3ccccc32)c1Nc1ccc(C(C)=O)cc1`, the survival was 1% (active).

With `CCOC(=O)c1c(Nc2ccc(C)c(C)c2)nnc(-c2ccccc2)c1-c1ccccc1`, the survival is -5% (active).

For the compound `Cc1ccc2c(c1)N(CC(=O)N(Cc1cccnc1)C1CCCC1)C(=O)C(C)O2` (centres undefined), the survival was 97%.

`COC(=O)c1ccccc1NC(=O)c1cnc2c(-c3cccc(C)c3)c(C)nn2c1C`: the survival is 128%.

Consider `CCOC(=O)c1ccccc1NS(=O)(=O)c1ccc(N2CCCCS2(=O)=O)cc1`, for which the survival was 90%.

In the case of `Cc1ccc(C)c(NC(=O)c2cnn(-c3cccc(F)c3)c2C2CCN(C(=O)OC(C)(C)C)CC2)c1`, the survival is 122%.

Regarding `O=C(Oc1ccccc1)c1ccc(F)cc1`, the survival was 74%.

As to `NS(=O)(=O)c1ccc(Nc2nc3nonc3nc2Nc2ccc(S(N)(=O)=O)cc2)cc1`, the survival was 122%.

Take `Cc1ccc(C(C)C)c(OCCSc2nc3ccccc3n2CC(O)CO)c1` (centres undefined): the survival is 48%.

For the compound `CCOC(=O)c1c(NC(=O)c2cc(-c3cccc(OC)c3)on2)sc2c1CCCC2`, the survival was 46% (active).

With `CCSc1nc(-c2ccccc2F)nc2c1Cc1c(CO)cnc(C)c1O2`, the survival is 52% (active).

In the case of `CC1(C(=O)NC2CCCCC2)Cc2ccccc2C(=O)N1Cc1ccc(Cl)cc1` (centres undefined), the survival is 92%.

In the case of `CCOC(=O)c1ccccc1NC(=O)c1cnc(N2CCOCC2)c2ccccc12`, the survival was 90%.

Regarding `CC(NC(=O)c1ccc2c(c1)CCN2S(=O)(=O)c1ccccc1)c1ccccc1` (centres undefined), the survival is 37% (active).

With `Cc1ccc(NC(=O)Cn2nc3c(cc2=O)CCCC3)cc1Cl`, the survival is 93%.

As for `CCOC(=O)c1cccnc1SCC(=O)Nc1ccc(C)cc1C`, the survival is 79%.

Consider `Cc1c(CN2CCOCC2)c(=O)n(-c2ccccc2)n1C`, for which the survival is 87%.

Regarding `CCNC(=O)CC1C(=O)N(c2cccc(OC)c2)C(=O)N1Cc1ccc(OC)c(OC)c1` (centres undefined), the survival was 80%.

With `CCOc1ccccc1NC(=O)C1=C(C)Nc2ncnn2C1c1sccc1C` (centres undefined), the survival was 92%.
